Results from PubChem BioAssay (Tox21).
Where “and” joins values, the source holds several entries; their conditions need not be identical. Equal values may be shown once. Results filed as inconclusive are left out. A structure can be active in one record and inactive in another. Calls of active or inactive are those of the source. Unless noted, calls come from the whole dose curve; as a rule, active = well fitted curve in the direction sought with a large enough effect in the repeat runs; inconclusive = weak or mixed curves; inactive = no such curve, though single readings can be large; an effect the other way counts as inactive or inconclusive.

How the values were obtained:
[1] = biological target: Thyrotropin receptor (Homo sapiens) (UniProt P16473); test: qHTS assay to identify small molecule antagonists of the thyroid stimulating hormone receptor (TSHR) signaling pathway (AID 1259385; calls by dose curve; note: nearly all actives have a fitted effect of over 20% in size)
Chain of Thyrotropin receptor (Homo sapiens) (P16473 whole entry, looked up): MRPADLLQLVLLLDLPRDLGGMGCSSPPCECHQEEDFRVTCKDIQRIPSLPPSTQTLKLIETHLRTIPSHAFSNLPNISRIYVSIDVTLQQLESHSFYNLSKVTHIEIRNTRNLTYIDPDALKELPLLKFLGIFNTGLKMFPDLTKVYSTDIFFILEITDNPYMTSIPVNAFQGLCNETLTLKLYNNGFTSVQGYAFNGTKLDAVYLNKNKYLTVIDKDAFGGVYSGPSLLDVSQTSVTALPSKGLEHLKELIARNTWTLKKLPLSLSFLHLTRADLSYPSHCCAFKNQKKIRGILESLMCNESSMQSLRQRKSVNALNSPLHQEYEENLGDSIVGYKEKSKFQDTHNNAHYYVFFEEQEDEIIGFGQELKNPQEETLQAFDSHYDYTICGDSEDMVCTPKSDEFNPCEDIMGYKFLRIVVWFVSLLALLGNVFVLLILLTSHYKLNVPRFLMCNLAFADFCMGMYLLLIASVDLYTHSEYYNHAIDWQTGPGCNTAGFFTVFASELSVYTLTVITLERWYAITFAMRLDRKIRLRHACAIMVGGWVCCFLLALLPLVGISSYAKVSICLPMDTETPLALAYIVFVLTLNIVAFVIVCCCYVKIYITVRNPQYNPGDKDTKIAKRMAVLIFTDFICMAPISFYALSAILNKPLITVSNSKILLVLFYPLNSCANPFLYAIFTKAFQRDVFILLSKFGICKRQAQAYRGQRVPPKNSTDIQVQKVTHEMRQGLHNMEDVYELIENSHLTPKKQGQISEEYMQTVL
In short: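 TSHR-HEK293 cells were plated and held 18 h at 37C/5% CO2, then given compound plus Ro20-1724 and stimulated with TSH at 1.5 ng/mL final. After 30 min at room temperature, cAMP was detected with cAMP-d2/anti-cAMP-cryptate (1 h) by fluorescence.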

[2] = qHTS assay to identify small molecule agonists of the estrogen receptor alpha (ER-alpha) signaling pathway in the presence of an antagonist - cell viability counter screen (AID 1259386); note: nearly all actives have a fitted effect of over 30% in size; note: potency is the fitted concentration of half-maximal effect
In short: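 Compounds tested at 15 concentrations for 22 h at 37C alongside 10.0nM (final) ICI-182,780 antagonist, in VM7Luc4E2 cells grown in phenol red-free, charcoal-stripped medium. Viability read by CellTiter-Fluor fluorescence after 1 h reagent incubation.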

[3] = biological target: Progesterone receptor (Homo sapiens) (UniProt P06401); test: qHTS assay to identify small molecule agonists of the progesterone receptor (PR) signaling pathway (AID 1346784; calls by dose curve; note: nearly all actives have a fitted effect of over 30% in size; note: potency is the fitted concentration of half-maximal effect)
Chain of Progesterone receptor (Homo sapiens) (P06401 whole entry, looked up): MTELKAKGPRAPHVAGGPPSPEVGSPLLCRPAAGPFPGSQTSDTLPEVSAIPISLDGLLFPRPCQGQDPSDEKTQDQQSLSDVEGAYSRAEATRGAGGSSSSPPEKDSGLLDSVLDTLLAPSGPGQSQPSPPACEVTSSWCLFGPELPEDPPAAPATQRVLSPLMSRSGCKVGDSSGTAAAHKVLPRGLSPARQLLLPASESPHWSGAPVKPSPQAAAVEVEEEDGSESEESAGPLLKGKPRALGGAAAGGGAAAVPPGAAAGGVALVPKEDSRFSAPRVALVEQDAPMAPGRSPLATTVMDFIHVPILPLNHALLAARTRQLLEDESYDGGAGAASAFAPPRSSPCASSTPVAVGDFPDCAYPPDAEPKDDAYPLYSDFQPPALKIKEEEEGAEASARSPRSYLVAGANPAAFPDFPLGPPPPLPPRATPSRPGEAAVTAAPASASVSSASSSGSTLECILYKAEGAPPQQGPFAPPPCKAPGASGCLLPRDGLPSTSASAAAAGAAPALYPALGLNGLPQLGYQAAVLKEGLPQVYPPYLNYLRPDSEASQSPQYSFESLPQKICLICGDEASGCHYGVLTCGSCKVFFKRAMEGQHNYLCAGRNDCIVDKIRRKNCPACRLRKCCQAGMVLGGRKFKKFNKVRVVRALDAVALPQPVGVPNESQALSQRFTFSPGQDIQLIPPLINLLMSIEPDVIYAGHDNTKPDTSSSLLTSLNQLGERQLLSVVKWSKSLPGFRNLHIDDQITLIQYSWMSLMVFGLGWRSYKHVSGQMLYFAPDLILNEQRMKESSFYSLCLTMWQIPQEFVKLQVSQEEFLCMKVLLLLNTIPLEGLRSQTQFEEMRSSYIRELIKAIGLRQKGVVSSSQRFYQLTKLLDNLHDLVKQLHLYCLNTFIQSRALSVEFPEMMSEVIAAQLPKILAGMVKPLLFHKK
In short: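 Fluorescence from LiveBLAzer B/G FRET substrate cleavage (2 hr, RT) reported PR activation in PR-UAS-bla HEK 293T cells treated 16 hr at 37C/5% CO2 with compounds; medium contained 2% charcoal-stripped FBS.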

[4] = qHTS assay to identify small molecule antagonists of the progesterone receptor (PR) signaling pathway - cell viability counter screen (AID 1346798); note: series mostly up to about 92 µM; nearly all actives have a fitted effect of over 50% in size
In short: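 CellTiter-Glo luminescence; PR-UAS-bla HEK293T, 3,000 cells/well; compound + R5020, 16 hr, 37C/5% CO2; 30 min RT before read.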

[5] = qHTS assay to identify small molecule agonists of the progesterone receptor (PR) signaling pathway - cell viability counter screen (AID 1346799; calls by dose curve; note: nearly all actives have a fitted effect of over 45% in size; note: potency is the fitted concentration of half-maximal effect)
In short: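 In parallel with the beta-lactamase readout, cytotoxicity toward PR-UAS-bla HEK293T cells was measured by CellTiter-Glo luminescence following 16 hr compound incubation in 2% charcoal-stripped FBS medium.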

[6] = qHTS assay to identify small molecule antagonists of the TGF-beta/Smad signaling pathway - cell viability counter screen (AID 1346824); note: nearly all actives have a fitted effect of over 50% in size
In short: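 SBE-bla HEK 293T cells were plated overnight at 37 C, then given compounds in DMSO plus TGF-beta1 (added as 0.25 ng/mL solution) for 5 hr. After the bla read, CellTiter-Glo was added to the same wells and luminescence read after 30 min at room temperature.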

[7] = qHTS assay to identify small molecule agonists of the TGF-beta/Smad signaling pathway - cell viability counter screen (AID 1346829); note: top concentration of the series differs between compounds; nearly all actives have a fitted effect of over 45% in size
In short: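 Same-well cytotoxicity: CellTiter-Glo added after the 2 hr room-temperature beta-lactamase substrate step, luminescence measured 30 min later; cells had 5 hr of compound at 37 C.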

[8] = biological target: Progesterone receptor (Homo sapiens) (UniProt P06401); test: qHTS assay to identify small molecule antagonists of the progesterone receptor (PR) signaling pathway (AID 1346795; active = well fitted inhibition curve with a large enough effect in the signal ratio in the repeat runs, not every such curve was filed as active; the % refers to the signal ratio; note: potency is the fitted concentration of half-maximal effect)
In short: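 Fluorescence intensity measured 2 hr after adding beta-lactamase FRET substrate to PR-UAS-bla HEK293T cells that had been co-treated 16 hr with compound and 1 nM R5020 (final concentration) in 2% charcoal-stripped FBS.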

[9] = biological target: Thyrotropin-releasing hormone receptor (Homo sapiens) (UniProt P34981); test: qHTS assay to identify small molecule antagonists of the thyrotropin-releasing hormone receptor (TRHR) signaling pathway (AID 1346877; active = well fitted inhibition curve with a large enough effect in the repeat runs, not every such curve was filed as active; note: potency is the fitted concentration of half-maximal effect)
Chain of Thyrotropin-releasing hormone receptor (Homo sapiens) (P34981 whole entry, looked up): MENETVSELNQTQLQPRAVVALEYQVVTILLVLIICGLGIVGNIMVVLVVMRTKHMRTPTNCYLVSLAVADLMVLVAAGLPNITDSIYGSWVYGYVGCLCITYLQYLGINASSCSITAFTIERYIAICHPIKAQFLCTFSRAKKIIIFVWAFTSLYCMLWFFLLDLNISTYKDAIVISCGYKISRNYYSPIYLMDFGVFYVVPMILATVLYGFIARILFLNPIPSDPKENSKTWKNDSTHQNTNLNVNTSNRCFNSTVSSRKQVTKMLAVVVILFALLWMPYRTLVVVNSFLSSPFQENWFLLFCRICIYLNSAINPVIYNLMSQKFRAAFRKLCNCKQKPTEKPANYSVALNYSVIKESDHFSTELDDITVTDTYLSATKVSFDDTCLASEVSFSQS
In short: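 Antagonist mode: after a 5 min room-temperature compound exposure, cells were stimulated with 1 nM (final) TRH. Dye-loaded TRHR-HEK293 cells were used, and calcium-dependent fluorescence was followed for 3 min, with 15-point titrations run in triplicate.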

[10] = qHTS assay to identify small molecule agonists of the TGF-beta/Smad signaling pathway (AID 1346859; active = well fitted activation curve with a large enough effect in the signal ratio in the repeat runs, not every such curve was filed as active; the % refers to the signal ratio; note: series mostly up to about 77 µM)
In short: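 After overnight seeding, SBE-bla HEK 293T cells are dosed with compounds in DMSO and kept 5 hr at 37 C, 5% CO2. LiveBLAzer-type FRET substrate is then applied for 2 hr at room temperature.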

Measured: Potency

CC1(C)C(C=C(Cl)Cl)C1C(=O)OC(C#N)c1cccc(Oc2ccccc2)c1 (stereo unspecified)
not listed: [8] | [9] | [10]
inactive: all other assays above

Oc1cc(Cl)ccc1Cl
not listed: [4] | [10]
inactive: all other assays above

CCOC(=O)C(C)OC(=O)c1cc(Oc2ccc(C(F)(F)F)cc2Cl)ccc1[N+](=O)[O-] (stereo unspecified)
active: [8] 30.5 µM
not listed: [4] | [5] | [9]
inactive: all other assays above

COP(=S)(OC)Oc1cc(Cl)c(Cl)cc1Cl
not listed: [4] | [9] | [10]
inactive: all other assays above

CC(C)c1ccc(CO)cc1
not listed: [4] | [9]
inactive: all other assays above

CCOc1cc(Oc2ccc(C(F)(F)F)cc2Cl)ccc1[N+](=O)[O-]
active: [8] 15.5 µM and 13.7 µM
not listed: [4] | [5] | [10]
inactive: all other assays above

C=C(C)C(=O)OCC1CO1 (stereo unspecified)
not listed: [4]
inactive: all other assays above

Cc1c(COC(=O)[C@@H]2[C@H](/C=C(\Cl)C(F)(F)F)C2(C)C)cccc1-c1ccccc1
inactive and 54.3 µM (active): [5]
not listed: [4] | [9]
inactive: all other assays above

CNC(=O)Oc1cccc2c1OC(C)(C)O2
not listed: [4] | [10]
inactive: all other assays above

c1ccc(NNc2ccccc2)cc1
not listed: [4] | [10]
inactive: all other assays above

CCCCCc1cc(O)cc(O)c1
active: [8] 68.9 µM and 21.7 µM
not listed: [4] | [5] | [9]
inactive: all other assays above

NNC(N)=S
active: [8] 11.3 µM and 21.7 µM | [5] 43.3 µM
not listed: [4]
inactive: all other assays above

C#C[C@]1(O)CC[C@H]2[C@@H]3CCC4=CC(=O)CC[C@]4(C)[C@H]3CC[C@@]21C
active: [3] 0.0243 µM
not listed: [4] | [9]
inactive: all other assays above

CCCCCCCCC(=O)NCc1ccc(O)c(OC)c1
inactive: [1] | [2] | [3] | [6] | [7]
active: [8] 48.6 µM

C=CCN(CC=C)C(=O)C(Cl)Cl
not listed: [4] | [9]
inactive: all other assays above

O=Cc1ccco1
not listed: [4] | [10]
inactive: all other assays above

CC(C)NC(C)C
not listed: [4]
inactive: all other assays above

CCCCN(CC)c1c([N+](=O)[O-])cc(C(F)(F)F)cc1[N+](=O)[O-]
not listed: [4] | [10]
inactive: all other assays above

CC(C)Oc1cc(-n2nc(C(C)(C)C)oc2=O)c(Cl)cc1Cl
active: [8] 24 µM and 24.3 µM
not listed: [4]
inactive: all other assays above

CC(C)C(=O)OCC(C)(C)C(OC(=O)C(C)C)C(C)C (stereo unspecified)
not listed: [4] | [9] | [10]
inactive: all other assays above

Cc1ccc(OP(=O)(Oc2ccc(C)cc2)Oc2ccc(C)cc2)cc1
active: [8] 15.4 µM
not listed: [4]
inactive: all other assays above

Oc1c(Cl)c(Cl)c(Cl)c(Cl)c1Cl
active: [8] 59.9 µM and 48.6 µM
not listed: [4] | [5]
inactive: all other assays above

CCCCC(CC)COC(=O)c1ccc(C(=O)OCC(CC)CCCC)c(C(=O)OCC(CC)CCCC)c1 (stereo unspecified)
not listed: [4] | [10]
inactive: all other assays above

O=[N+]([O-])c1ccc(O)c([N+](=O)[O-])c1
active: [2] 30.8 µM and 27.3 µM
not listed: [4] | [5]
inactive: all other assays above

CC(C)(c1cc(Cl)c(O)c(Cl)c1)c1cc(Cl)c(O)c(Cl)c1
active: [8] 7.7 µM | [9] 30.1 µM
not listed: [4]
inactive: all other assays above

CCCCCCCCOC(=O)c1ccccc1C(=O)OCCCCCCCC
not listed: [4] | [10]
inactive: all other assays above

Cc1cccc(N)c1N
not listed: [8]
inactive: all other assays above

Nc1ccc(Cl)cc1N
inactive: [1] | [2] | [3] | [5] | [6] | [7]
